Reference: PubChem BioAssay AID1159580 (chemical genetic matrix, 2015)
Screen size: about 5,500 compounds; about 2,000 (36%) were called active. Not shown: some 18% with an inconclusive outcome. No stated cut-off is given here; in the data, active means normalized growth mostly below about 0.91 (no sharp cut-off); inconclusive means no clear call, values can overlap the other calls; inactive means mostly above about 0.92. The list shows a part of the results.

Experiment: chemical genetic growth profiling, strain panel (AID 1159580);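 further: tested at 20 µM; growth read once vehicle control cultures reached saturation at 30 °C; 1 = growth at the plate median or of vehicle wells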
Conditions: growth OD

Measured: normalized growth

Cc1c(N(C)C)c(=O)n(-c2ccccc2)n1C
inactive: S. cerevisiae deletion strains, locus YKL009W, strain mrt4, stronger effect = lower value 0.984 | S. cerevisiae deletion strains, locus YKL068W, stronger effect = lower value 0.991 | S. cerevisiae deletion strains, locus YKL085W, strain MDH1 (second series), stronger effect = lower value 0.985 | S. cerevisiae deletion strains, locus YKL085W, strain MDH1, stronger effect = lower value 0.985 | S. cerevisiae deletion strains, locus YKL160W, strain elf1, stronger effect = lower value 0.988 | S. cerevisiae deletion strains, locus YKL190W, strain CNB1, stronger effect = lower value 0.988 | S. cerevisiae deletion strains, locus YKR001C, strain vps1, stronger effect = lower value 1 | S. cerevisiae deletion strains, locus YKR026C, strain gcn3, stronger effect = lower value 0.992 | S. cerevisiae deletion strains, locus YKR091W, strain srl3, stronger effect = lower value 0.976 | S. cerevisiae deletion strains, locus YLL001W, strain dnm1, stronger effect = lower value 0.972 | S. cerevisiae deletion strains, locus YLL026W, stronger effect = lower value 0.973 | S. cerevisiae deletion strains, locus YLL041C, strain sdh2, stronger effect = lower value 0.992 | S. cerevisiae deletion strains, locus YLR027C, strain aat2, stronger effect = lower value 0.97 | S. cerevisiae deletion strains, locus YLR039C, strain RIC1, stronger effect = lower value 0.983 | S. cerevisiae deletion strains, locus YLR058C, strain SHM2, stronger effect = lower value 0.997 | S. cerevisiae deletion strains, locus YLR102C, strain apc9, stronger effect = lower value 0.992 | S. cerevisiae deletion strains, locus YLR113W, strain HOG1, stronger effect = lower value 1.03 | S. cerevisiae deletion strains, locus YLR221C, strain rsa3, stronger effect = lower value 1.06 | S. cerevisiae deletion strains, locus YLR258W, strain gsy2, stronger effect = lower value 0.985 | S. cerevisiae deletion strains, locus YLR262C, strain YPT6 (second series), stronger effect = lower value 0.971 | S. cerevisiae deletion strains, locus YLR262C, strain YPT6, stronger effect = lower value 0.972 | S. cerevisiae deletion strains, locus YLR268W, strain sec22, stronger effect = lower value 0.963 | S. cerevisiae deletion strains, locus YLR320W, strain mms22, stronger effect = lower value 0.994 | S. cerevisiae deletion strains, locus YLR330W, strain CHS5, stronger effect = lower value 0.989 | S. cerevisiae deletion strains, locus YLR342W, strain FKS1 (second series), stronger effect = lower value 1.05 | S. cerevisiae deletion strains, locus YLR342W, strain FKS1, stronger effect = lower value 0.961 | S. cerevisiae deletion strains, locus YLR357W, strain rsc2, stronger effect = lower value 0.935 | S. cerevisiae deletion strains, locus YLR370C, strain arc18, stronger effect = lower value 0.984 | S. cerevisiae deletion strains, locus YLR371W, strain rom2, stronger effect = lower value 0.991 | S. cerevisiae deletion strains, locus YLR384C, strain iki3, stronger effect = lower value 0.991 | S. cerevisiae deletion strains, locus YLR418C, strain cdc73, stronger effect = lower value 1.03 | S. cerevisiae deletion strains, locus YML016C, strain PPZ1, stronger effect = lower value 1 | S. cerevisiae deletion strains, locus YML032C, strain rad52, stronger effect = lower value 0.967 | S. cerevisiae deletion strains, locus YML120C, strain ndi1, stronger effect = lower value 0.993 | S. cerevisiae deletion strains, locus YML124C, strain tub3, stronger effect = lower value 0.997 | S. cerevisiae deletion strains, locus YMR058W, strain fet3, stronger effect = lower value 1.01 | S. cerevisiae deletion strains, locus YMR078C, strain ctf18, stronger effect = lower value 0.985 | S. cerevisiae deletion strains, locus YMR125W, strain sto1, stronger effect = lower value 0.989 | S. cerevisiae deletion strains, locus YMR129W, stronger effect = lower value 0.991 | S. cerevisiae deletion strains, locus YMR205C, strain PFK2, stronger effect = lower value 0.991 | S. cerevisiae deletion strains, locus YMR223W, strain ubp8, stronger effect = lower value 1.02 | S. cerevisiae deletion strains, locus YMR231W, strain pep5, stronger effect = lower value 0.978 | S. cerevisiae deletion strains, locus YMR263W, strain SAP30, stronger effect = lower value 0.989 | S. cerevisiae deletion strains, locus YMR307W, strain GAS1, stronger effect = lower value 1.08 | S. cerevisiae deletion strains, locus YNL067W, strain RPL9B, stronger effect = lower value 0.978 | S. cerevisiae deletion strains, locus YNL071W, strain lat1, stronger effect = lower value 1 | S. cerevisiae deletion strains, locus YNL128W, strain TEP1, stronger effect = lower value 0.983 | S. cerevisiae deletion strains, locus YNL153C, strain GIM3, stronger effect = lower value 0.985 | S. cerevisiae deletion strains, locus YNL183C, strain NPR1, stronger effect = lower value 0.988 | S. cerevisiae deletion strains, locus YNL209W, strain ssb2, stronger effect = lower value 1.01 | S. cerevisiae deletion strains, locus YNL233W, strain BNI4, stronger effect = lower value 0.986 | S. cerevisiae deletion strains, locus YNL248C, strain rpa49, stronger effect = lower value 1 | S. cerevisiae deletion strains, locus YNL250W, strain rad50, stronger effect = lower value 0.972 | S. cerevisiae deletion strains, locus YNL271C, strain bni1, stronger effect = lower value 0.966 | S. cerevisiae deletion strains, locus YNL298W, strain CLA4, stronger effect = lower value 1 | S. cerevisiae deletion strains, locus YNL307C, strain MCK1, stronger effect = lower value 0.996 | S. cerevisiae deletion strains, locus YNL322C, strain KRE1 (second series), stronger effect = lower value 0.975 | S. cerevisiae deletion strains, locus YNL322C, strain KRE1, stronger effect = lower value 0.991 | S. cerevisiae deletion strains, locus YNR049C, strain mso1, stronger effect = lower value 0.996 | S. cerevisiae deletion strains, locus YNR052C, strain pop2, stronger effect = lower value 0.993 | S. cerevisiae deletion strains, locus YOL006C, strain TOP1, stronger effect = lower value 0.978 | S. cerevisiae deletion strains, locus YOL012C, strain htz1 2 | S. cerevisiae deletion strains, locus YOL147C, strain pex11, stronger effect = lower value 0.985 | S. cerevisiae deletion strains, locus YOR001W, strain rrp6, stronger effect = lower value 0.971 | S. cerevisiae deletion strains, locus YOR061W, strain CKA2, stronger effect = lower value 0.995 | S. cerevisiae deletion strains, locus YOR069W, strain VPS5, stronger effect = lower value 1 | S. cerevisiae deletion strains, locus YOR070C, strain gyp1, stronger effect = lower value 0.999 | S. cerevisiae deletion strains, locus YOR080W, strain dia2, stronger effect = lower value 0.98 | S. cerevisiae deletion strains, locus YOR083W, strain WHI5, stronger effect = lower value 0.956 | S. cerevisiae deletion strains, locus YOR106W, strain vam3, stronger effect = lower value 0.988 | S. cerevisiae deletion strains, locus YOR136W, strain idh2, stronger effect = lower value 1 | S. cerevisiae deletion strains, locus YOR144C, strain elg1, stronger effect = lower value 0.992 | S. cerevisiae deletion strains, locus YOR184W, strain ser1, stronger effect = lower value 1.01 | S. cerevisiae deletion strains, locus YOR231W, strain MKK1, stronger effect = lower value 0.992 | S. cerevisiae deletion strains, locus YOR265W, strain rbl2, stronger effect = lower value 0.998 | S. cerevisiae deletion strains, locus YOR270C, strain vph1, stronger effect = lower value 1.04 | S. cerevisiae deletion strains, locus YOR290C, strain snf2, stronger effect = lower value 0.996 | S. cerevisiae deletion strains, locus YOR316C, strain cot1, stronger effect = lower value 0.998 | S. cerevisiae deletion strains, locus YPL051W, strain arl3, stronger effect = lower value 0.992 | S. cerevisiae deletion strains, locus YPL055C, strain LGE1, stronger effect = lower value 1 | S. cerevisiae deletion strains, locus YPL078C, strain atp4, stronger effect = lower value 0.98 | S. cerevisiae deletion strains, locus YPL106C, strain sse1, stronger effect = lower value 0.974 | S. cerevisiae deletion strains, locus YPL240C, strain hsp82, stronger effect = lower value 0.99 | S. cerevisiae deletion strains, locus YPL241C, strain CIN2, stronger effect = lower value 0.996 | S. cerevisiae deletion strains, locus YPL256C, strain CLN2, stronger effect = lower value 1.02 | S. cerevisiae deletion strains, locus YPR119W, strain clb2, stronger effect = lower value 0.994 | S. cerevisiae deletion strains, locus YPR141C, strain kar3, stronger effect = lower value 0.966 | S. cerevisiae deletion strains, locus YPR163C, strain tif3, stronger effect = lower value 0.976 | S. cerevisiae deletion strains, locus YPR167C, strain met16, stronger effect = lower value 0.989 | S. cerevisiae deletion strains, strain wtn01, stronger effect = lower value 0.997 | S. cerevisiae strains, strain wild type, stronger effect = lower value 0.995
